{"source": "paper PMC7862700", "about": "“An all-to-all approach to the identification of sequence-specific readers for epigenetic DNA modifications on cytosine”", "assay_in_all_cases": "DAPPL (digital affinity profiling via proximity ligation, sequencing); 10 mM Tris-HCl pH 7.5, 50 mM NaCl, 1 mM DTT, 4% glycerol, room temperature, 30 min; GST-TFs on glutathione beads, 16-mer random dsDNA library, 0.1% formaldehyde crosslink after washing; high values mean tight binding", "key": {"FEV": {"biological_target": "T1, FEV (Homo sapiens, UniProt Q99581 1-238)", "T1 sequence": "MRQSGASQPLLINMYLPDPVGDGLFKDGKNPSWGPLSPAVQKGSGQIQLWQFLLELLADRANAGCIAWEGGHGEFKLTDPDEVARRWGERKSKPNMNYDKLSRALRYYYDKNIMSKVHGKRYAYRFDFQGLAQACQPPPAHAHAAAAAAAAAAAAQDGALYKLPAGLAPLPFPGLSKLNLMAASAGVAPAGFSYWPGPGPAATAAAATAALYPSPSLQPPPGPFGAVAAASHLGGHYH", "conditions": "protein: recombinant; tags: N-terminal GST; dsDNA, one strand shown", "how_it_was_run": "(§1)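 Pools were built from human transcription factors expressed in yeast as GST fusions, captured on glutathione beads and DNA-barcoded, along with a tag-only sample. Incubation with 200 nmole of a 16-mer random double-stranded DNA library lasted 30 min at room temperature in Tris/NaCl/DTT/glycerol buffer, and was followed by washing, 0.1% formaldehyde crosslinking, proximity ligation, PCR amplification and Illumina NextSeq500 sequencing. Binding signal is the quotient of each hexamer's read frequency for a factor and its frequency for the tag-only sample.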"}, "ETV5": {"biological_target": "ETV5 (Homo sapiens, UniProt P41161 1-510)", "sequence (P41161 whole entry)": "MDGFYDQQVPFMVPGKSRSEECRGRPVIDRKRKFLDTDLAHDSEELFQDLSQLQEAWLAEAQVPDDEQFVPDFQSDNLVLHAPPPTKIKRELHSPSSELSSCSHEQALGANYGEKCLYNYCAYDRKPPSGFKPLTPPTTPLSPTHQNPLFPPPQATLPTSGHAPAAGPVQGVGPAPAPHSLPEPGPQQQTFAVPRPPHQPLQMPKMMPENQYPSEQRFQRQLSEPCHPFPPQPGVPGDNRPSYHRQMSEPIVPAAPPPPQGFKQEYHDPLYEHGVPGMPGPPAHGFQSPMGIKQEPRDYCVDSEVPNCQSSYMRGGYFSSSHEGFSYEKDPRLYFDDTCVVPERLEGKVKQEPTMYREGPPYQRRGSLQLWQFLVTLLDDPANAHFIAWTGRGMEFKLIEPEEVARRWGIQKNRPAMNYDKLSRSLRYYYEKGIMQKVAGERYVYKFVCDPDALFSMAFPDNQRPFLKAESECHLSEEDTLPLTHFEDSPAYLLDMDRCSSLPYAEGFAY", "conditions": "protein: recombinant; tags: N-terminal GST; dsDNA, one strand shown", "how_it_was_run": "as §1"}, "HSF1": {"biological_target": "HSF1 (Homo sapiens, UniProt Q00613 1-529)", "sequence (Q00613 whole entry)": "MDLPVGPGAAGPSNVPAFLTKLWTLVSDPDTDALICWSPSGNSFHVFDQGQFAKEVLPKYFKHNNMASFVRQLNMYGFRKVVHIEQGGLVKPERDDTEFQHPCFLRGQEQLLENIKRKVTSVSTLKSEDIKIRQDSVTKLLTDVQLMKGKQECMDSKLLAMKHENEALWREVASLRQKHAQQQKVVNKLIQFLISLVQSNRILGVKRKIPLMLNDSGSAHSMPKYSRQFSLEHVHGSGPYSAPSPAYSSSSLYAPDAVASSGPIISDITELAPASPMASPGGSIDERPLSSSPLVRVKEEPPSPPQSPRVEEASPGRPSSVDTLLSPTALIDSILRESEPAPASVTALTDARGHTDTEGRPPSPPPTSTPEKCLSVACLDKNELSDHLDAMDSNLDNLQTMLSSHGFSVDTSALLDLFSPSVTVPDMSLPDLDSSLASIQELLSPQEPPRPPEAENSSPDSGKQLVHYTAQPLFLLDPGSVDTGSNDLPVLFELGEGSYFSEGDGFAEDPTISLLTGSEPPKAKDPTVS", "conditions": "protein: recombinant; tags: N-terminal GST; chain copies: 3; dsDNA, one strand shown", "how_it_was_run": "as §1"}, "SPIC": {"biological_target": "T2, SPIC (Homo sapiens, UniProt Q8N5J4 1-248)", "T2 sequence": "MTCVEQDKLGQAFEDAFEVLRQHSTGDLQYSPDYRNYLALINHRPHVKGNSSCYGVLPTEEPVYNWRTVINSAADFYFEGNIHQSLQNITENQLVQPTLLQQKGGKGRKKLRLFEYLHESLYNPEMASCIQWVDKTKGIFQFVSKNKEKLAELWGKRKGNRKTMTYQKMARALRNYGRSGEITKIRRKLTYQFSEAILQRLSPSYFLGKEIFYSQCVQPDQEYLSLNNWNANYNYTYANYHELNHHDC", "conditions": "protein: recombinant; tags: N-terminal GST; dsDNA, one strand shown", "how_it_was_run": "as §1"}, "ELF4": {"biological_target": "ELF4 (Homo sapiens, UniProt Q99607 1-663)", "sequence (Q99607 whole entry)": "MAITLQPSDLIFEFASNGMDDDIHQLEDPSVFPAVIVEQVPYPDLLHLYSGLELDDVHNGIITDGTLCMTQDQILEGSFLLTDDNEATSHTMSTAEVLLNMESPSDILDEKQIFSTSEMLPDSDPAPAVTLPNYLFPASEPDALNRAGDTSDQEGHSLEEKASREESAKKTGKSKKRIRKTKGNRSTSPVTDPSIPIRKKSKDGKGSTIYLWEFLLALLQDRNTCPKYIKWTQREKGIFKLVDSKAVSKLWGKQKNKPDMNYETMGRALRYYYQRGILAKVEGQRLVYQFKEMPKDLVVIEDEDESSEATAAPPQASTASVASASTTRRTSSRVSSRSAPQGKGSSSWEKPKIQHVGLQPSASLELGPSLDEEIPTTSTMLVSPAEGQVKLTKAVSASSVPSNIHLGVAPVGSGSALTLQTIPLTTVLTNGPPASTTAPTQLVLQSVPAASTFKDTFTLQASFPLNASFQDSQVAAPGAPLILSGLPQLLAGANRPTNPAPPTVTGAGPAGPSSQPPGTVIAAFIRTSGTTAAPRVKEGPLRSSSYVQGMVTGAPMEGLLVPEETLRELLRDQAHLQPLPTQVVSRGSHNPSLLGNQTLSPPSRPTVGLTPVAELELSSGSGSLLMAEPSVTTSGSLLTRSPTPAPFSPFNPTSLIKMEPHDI", "conditions": "protein: recombinant; tags: N-terminal GST; dsDNA, one strand shown", "how_it_was_run": "as §1"}, "ELK4": {"biological_target": "T3, ELK4 (Homo sapiens, UniProt P28324-2 1-405)", "T3 sequence": "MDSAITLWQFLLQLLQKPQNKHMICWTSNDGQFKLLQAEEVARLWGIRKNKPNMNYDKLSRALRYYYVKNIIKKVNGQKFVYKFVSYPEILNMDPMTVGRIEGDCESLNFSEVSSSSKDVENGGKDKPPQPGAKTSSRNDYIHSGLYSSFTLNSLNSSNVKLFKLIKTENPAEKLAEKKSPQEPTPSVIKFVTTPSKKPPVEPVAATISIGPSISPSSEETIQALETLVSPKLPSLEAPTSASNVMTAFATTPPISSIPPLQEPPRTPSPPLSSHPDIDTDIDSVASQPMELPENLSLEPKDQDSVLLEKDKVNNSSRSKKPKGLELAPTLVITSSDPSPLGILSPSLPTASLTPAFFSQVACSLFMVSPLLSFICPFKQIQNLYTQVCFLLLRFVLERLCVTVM", "conditions": "protein: recombinant; tags: N-terminal GST; dsDNA, one strand shown", "how_it_was_run": "as §1"}, "ETV2": {"biological_target": "T4, ETV2 (Homo sapiens, UniProt O00321 1-342)", "T4 sequence": "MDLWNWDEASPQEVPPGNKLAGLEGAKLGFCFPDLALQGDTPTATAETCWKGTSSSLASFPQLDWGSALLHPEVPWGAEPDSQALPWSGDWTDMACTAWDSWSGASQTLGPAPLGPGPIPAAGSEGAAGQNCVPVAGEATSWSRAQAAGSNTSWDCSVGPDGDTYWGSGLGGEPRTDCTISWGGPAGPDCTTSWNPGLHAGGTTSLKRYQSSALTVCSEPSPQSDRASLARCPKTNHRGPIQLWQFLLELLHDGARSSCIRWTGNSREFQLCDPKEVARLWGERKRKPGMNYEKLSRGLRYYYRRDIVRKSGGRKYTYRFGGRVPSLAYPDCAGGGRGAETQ", "conditions": "protein: recombinant; tags: N-terminal GST; dsDNA, one strand shown", "how_it_was_run": "as §1"}, "ELF3": {"biological_target": "T5, ELF3 (Homo sapiens, UniProt P78545 1-371)", "T5 sequence": "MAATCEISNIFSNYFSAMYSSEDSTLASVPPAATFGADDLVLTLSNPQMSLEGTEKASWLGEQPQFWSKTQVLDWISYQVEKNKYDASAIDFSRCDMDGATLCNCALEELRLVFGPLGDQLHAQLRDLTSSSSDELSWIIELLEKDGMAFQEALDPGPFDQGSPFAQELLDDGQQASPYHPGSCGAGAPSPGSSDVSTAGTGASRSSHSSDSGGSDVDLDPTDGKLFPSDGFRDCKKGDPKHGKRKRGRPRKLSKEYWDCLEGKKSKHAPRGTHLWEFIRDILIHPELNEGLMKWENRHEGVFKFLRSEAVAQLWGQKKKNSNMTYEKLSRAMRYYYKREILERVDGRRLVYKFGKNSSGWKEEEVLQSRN", "conditions": "protein: recombinant; tags: N-terminal GST; dsDNA, one strand shown", "how_it_was_run": "as §1"}, "CRX": {"biological_target": "CRX (Homo sapiens, UniProt O43186 1-299)", "sequence (O43186 whole entry)": "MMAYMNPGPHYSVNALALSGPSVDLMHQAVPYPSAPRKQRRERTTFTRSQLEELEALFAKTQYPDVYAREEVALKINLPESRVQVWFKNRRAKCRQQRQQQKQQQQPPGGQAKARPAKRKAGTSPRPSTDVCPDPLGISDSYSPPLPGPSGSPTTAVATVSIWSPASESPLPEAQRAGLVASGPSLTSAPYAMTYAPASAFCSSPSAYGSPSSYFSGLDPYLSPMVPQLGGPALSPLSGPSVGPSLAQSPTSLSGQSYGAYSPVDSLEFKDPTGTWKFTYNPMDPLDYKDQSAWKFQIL", "conditions": "protein: recombinant; tags: N-terminal GST; dsDNA, one strand shown", "how_it_was_run": "as §1"}, "ETV1": {"biological_target": "ETV1 (Homo sapiens, UniProt P50549 1-477)", "sequence (P50549 whole entry)": "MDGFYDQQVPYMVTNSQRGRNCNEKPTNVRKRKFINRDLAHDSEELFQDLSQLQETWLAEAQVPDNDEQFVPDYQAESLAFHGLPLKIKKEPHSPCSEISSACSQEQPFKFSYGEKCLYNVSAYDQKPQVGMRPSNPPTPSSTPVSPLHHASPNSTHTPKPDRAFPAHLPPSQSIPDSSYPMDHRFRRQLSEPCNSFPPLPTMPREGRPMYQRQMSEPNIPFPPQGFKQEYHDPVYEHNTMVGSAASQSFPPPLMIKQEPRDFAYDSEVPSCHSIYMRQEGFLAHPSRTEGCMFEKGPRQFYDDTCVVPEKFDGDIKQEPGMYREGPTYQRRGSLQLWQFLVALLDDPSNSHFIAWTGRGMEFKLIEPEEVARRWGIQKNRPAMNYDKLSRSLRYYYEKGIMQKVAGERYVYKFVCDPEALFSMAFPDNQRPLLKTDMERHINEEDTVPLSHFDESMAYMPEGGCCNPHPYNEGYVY", "conditions": "protein: recombinant; tags: N-terminal GST; dsDNA, one strand shown", "how_it_was_run": "as §1"}}}
{"sequence": "TGTTTA", "values": [{"measurement": "binding signal", "setting": "FEV", "result": "1.12 fold enrichment (6-mer frequency, TF over GST control)"}, {"measurement": "binding signal", "setting": "ETV5", "result": "1.19 fold enrichment (6-mer frequency, TF over GST control)"}, {"measurement": "binding signal", "setting": "HSF1", "result": "1.12 fold enrichment (6-mer frequency, TF over GST control)"}, {"measurement": "binding signal", "setting": "SPIC", "result": "1.05 fold enrichment (6-mer frequency, TF over GST control)"}, {"measurement": "binding signal", "setting": "ELF4", "result": "1.11 fold enrichment (6-mer frequency, TF over GST control)"}, {"measurement": "binding signal", "setting": "ELK4", "result": "1.25 fold enrichment (6-mer frequency, TF over GST control)"}, {"measurement": "binding signal", "setting": "ETV2", "result": "1.04 fold enrichment (6-mer frequency, TF over GST control)"}, {"measurement": "binding signal", "setting": "ELF3", "result": "1.22 fold enrichment (6-mer frequency, TF over GST control)"}, {"measurement": "binding signal", "setting": "CRX", "result": "1.25 fold enrichment (6-mer frequency, TF over GST control)"}, {"measurement": "binding signal", "setting": "ETV1", "result": "1.09 fold enrichment (6-mer frequency, TF over GST control)"}]}
